Laboratory results reported in the supplement of paper PMC3334620.
The full ranking holds about 33,000 sequences; the median of “E-score (-0.5 to 0.5)” is about -0.035, and the highest 2% start at about 0.35. The entries come from a sample that favours the highest values as a whole.

Each sequence was assayed against T1, Pdr3 (UniProt P33200) (assay: PBM E-score (8-mer binding enrichment) (E-score (-0.5 to 0.5)); higher = stronger / more preferred TF binding). Conditions: protein concentration: 200 nM; construct: GST-full length.
T1 sequence: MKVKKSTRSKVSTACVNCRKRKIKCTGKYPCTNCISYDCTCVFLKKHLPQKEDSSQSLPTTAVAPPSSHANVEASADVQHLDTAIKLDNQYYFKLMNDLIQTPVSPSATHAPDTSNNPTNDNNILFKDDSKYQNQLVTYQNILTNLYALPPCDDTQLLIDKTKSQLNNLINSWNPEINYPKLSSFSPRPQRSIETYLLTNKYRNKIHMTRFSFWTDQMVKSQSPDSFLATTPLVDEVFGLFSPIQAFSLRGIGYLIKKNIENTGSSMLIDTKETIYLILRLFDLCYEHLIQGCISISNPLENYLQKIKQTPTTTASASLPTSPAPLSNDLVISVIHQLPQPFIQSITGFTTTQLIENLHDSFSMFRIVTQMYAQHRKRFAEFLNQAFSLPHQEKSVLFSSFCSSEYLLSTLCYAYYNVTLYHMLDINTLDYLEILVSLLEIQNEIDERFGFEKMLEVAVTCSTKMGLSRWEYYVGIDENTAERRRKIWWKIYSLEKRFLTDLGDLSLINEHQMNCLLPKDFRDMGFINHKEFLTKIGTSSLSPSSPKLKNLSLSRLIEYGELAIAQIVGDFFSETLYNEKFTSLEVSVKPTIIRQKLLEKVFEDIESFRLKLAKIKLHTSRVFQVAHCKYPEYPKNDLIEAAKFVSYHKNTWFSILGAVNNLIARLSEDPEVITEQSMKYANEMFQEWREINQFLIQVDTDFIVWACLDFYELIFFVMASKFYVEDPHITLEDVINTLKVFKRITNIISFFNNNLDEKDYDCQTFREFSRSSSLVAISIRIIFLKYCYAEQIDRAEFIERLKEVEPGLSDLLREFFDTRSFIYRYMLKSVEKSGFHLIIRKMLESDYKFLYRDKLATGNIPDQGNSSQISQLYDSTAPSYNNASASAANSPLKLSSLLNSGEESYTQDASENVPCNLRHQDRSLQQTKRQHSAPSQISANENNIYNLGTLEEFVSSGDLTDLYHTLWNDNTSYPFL
In short: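 Yeast transcription factors carrying a GST tag, as full-length proteins or DNA-binding domains, were produced by PURExpress in vitro transcription/translation. About 100-200 nM protein was applied to universal all-10-mer Agilent arrays, double-stranded by primer extension on fresh or once-stripped slides. Bound protein was detected with fluorescent anti-GST, and scans were normalised with masliner. The Universal PBM Analysis Suite gave each ungapped eight-base word, pooled with its reverse complement, an E-score, a modified Wilcoxon-Mann-Whitney statistic.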
With ACGCTGGG the “PBM E-score” value was -0.0598. For CGTTCCGC, the “PBM E-score” value was 0.453. In the case of CTCTCGTA, the “PBM E-score” value is reported as -0.00771. For ACTGGAGC, the “PBM E-score” value was -0.056. With CGGTCGAG the “PBM E-score” value was -0.014. For AGACGGGC, the “PBM E-score” value was 0.0159. For AGGCGCAC, the “PBM E-score” value was 0.147. With ACGGGAAC the “PBM E-score” value was 0.33. With CGGGGACG the “PBM E-score” value was 0.124. For ACCATACG, the “PBM E-score” value was -0.0138. ACCAAAAG was tested, and the “PBM E-score” value was -0.176. With TGCAATAA the “PBM E-score” value was -0.00943. CCGTCCCG was tested, and the “PBM E-score” value was 0.371. In the case of CGGTTAAA, the “PBM E-score” value is reported as 0.0999. In the case of AAACGGAA, the “PBM E-score” value is reported as 0.469. For ACTTCCGG, the “PBM E-score” value was 0.42. In the case of CCCGCGGC, the “PBM E-score” value is reported as 0.488. For AGCGGTAA, the “PBM E-score” value was 0.045. For GCTGGTAC, the “PBM E-score” value was 0.029. CACCGGAA was tested, and the “PBM E-score” value was 0.46. For ACTGGCGG, the “PBM E-score” value was 0.153. In the case of AGCGGATA, the “PBM E-score” value is reported as 0.3. In the case of CCAATGCC, the “PBM E-score” value is reported as 0.0068. In the case of CCCGCAGA, the “PBM E-score” value is reported as 0.235. With CCTTTCCC the “PBM E-score” value was 0.235. For TTACGAAA, the “PBM E-score” value was -0.0461. CCGGGACC was tested, and the “PBM E-score” value was 0.413. In the case of ATCCGGTA, the “PBM E-score” value is reported as 0.168. With AACAGCAT the “PBM E-score” value was -0.0321. For ATCCGGCA, the “PBM E-score” value was 0.255. With GATCCGGC the “PBM E-score” value was 0.369. In the case of GTCCGGCA, the “PBM E-score” value is reported as 0.295. In the case of CGAACTCG, the “PBM E-score” value is reported as 0.17. With AGTCTGAT the “PBM E-score” value was -0.133. In the case of CGGAGCAG, the “PBM E-score” value is reported as 0.403. For CGGGACCA, the “PBM E-score” value was 0.264. With CCGGCAGG the “PBM E-score” value was 0.231. For GTTTCTCA, the “PBM E-score” value was -0.134. For CTCCCGGC, the “PBM E-score” value was 0.368. With ATCCCGAG the “PBM E-score” value was 0.395. For CACCGCGG, the “PBM E-score” value was 0.452. TAATGATA was tested, and the “PBM E-score” value was 0.132. With CTGGATTC the “PBM E-score” value was 0.105. For CGGCGGCA, the “PBM E-score” value was 0.226. CGGTGTAC was tested, and the “PBM E-score” value was -0.0705. GTGGAACA was tested, and the “PBM E-score” value was 0.0611. In the case of CGGTGTAG, the “PBM E-score” value is reported as -0.0315. For CCTTTAGA, the “PBM E-score” value was -0.22. With GAGAAAAA the “PBM E-score” value was 0.176. With CGCAACTA the “PBM E-score” value was 0.0897. ACATAGAT was tested, and the “PBM E-score” value was -0.085. With ACCCCGGC the “PBM E-score” value was 0.153. For ATTTCCCA, the “PBM E-score” value was 0.0046. For ACGGGATG, the “PBM E-score” value was 0.283. For CCACCCGG, the “PBM E-score” value was 0.359. For CAGATCCC, the “PBM E-score” value was 0.0667. In the case of ACGGCGGA, the “PBM E-score” value is reported as 0.314. For CAGCCGGG, the “PBM E-score” value was 0.229. GTCAAGGA was tested, and the “PBM E-score” value was -0.0724. With ACAACACG the “PBM E-score” value was 0.0551. CCGAGAAG was tested, and the “PBM E-score” value was 0.183. In the case of ACGGTAGT, the “PBM E-score” value is reported as -0.00668. With CGGGGTGA the “PBM E-score” value was 0.214. CGGAACAG was tested, and the “PBM E-score” value was 0.466. With CGGCCTAC the “PBM E-score” value was 0.158. In the case of CCGGGGCG, the “PBM E-score” value is reported as 0.374. For TATCTTAA, the “PBM E-score” value was -0.0962. For ACACGGCC, the “PBM E-score” value was 0.14. In the case of GAGGATCC, the “PBM E-score” value is reported as 0.235. CCGCGGTA was tested, and the “PBM E-score” value was 0.473. With ATCCAATG the “PBM E-score” value was -0.208. CCTCGGAG was tested, and the “PBM E-score” value was 0.283. CCTTTCCG was tested, and the “PBM E-score” value was 0.387. For CCCTAAGA, the “PBM E-score” value was -0.243. In the case of ACCGCGGT, the “PBM E-score” value is reported as 0.4. With CGGAGCGC the “PBM E-score” value was 0.266. With AAAACTCT the “PBM E-score” value was -0.109. With ATTCGGTC the “PBM E-score” value was 0.0502. In the case of AGCGCGGC, the “PBM E-score” value is reported as 0.107. With CTCCGAGA the “PBM E-score” value was 0.274. For TATCACGA, the “PBM E-score” value was -0.126. For CAATTCTC, the “PBM E-score” value was -0.138. In the case of AGCCCGGG, the “PBM E-score” value is reported as 0.383. For GACGGAAA, the “PBM E-score” value was 0.43. GCCTTCCC was tested, and the “PBM E-score” value was -0.1. CAGCTTAC was tested, and the “PBM E-score” value was -0.193. GGCAGCCA was tested, and the “PBM E-score” value was 0.0184.
